# Laboratory results reported in PubChem BioAssay (EPA / NIEHS).
# Active and inactive are the calls of the source. Rule for the calls: active = hit-call score of the fitted dose curve at least 0.9, where 1 is the maximum; inactive = score below 0.9.
# Columns and labels:
# Details in all cases: mRNA level, 48 h; actives raise or lower the signal
# [1] = read-out: Hypoxia-inducible factor 1-alpha (Homo sapiens) (UniProt Q16665); assay: LTEA_HepaRG_HIF1A: Life Technologies and Expression Analysis (LTEA) Assay for Hypoxia-inducible factor 1 (HIF1A) Trancription factor using HepaRG (AID 2283503)
# Procedure, shortened: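 Differentiated HepaRG cells in serum-free induction medium exposed 48 h, in duplicate, to 8-point half-log series from 100 uM in 0.5% DMSO. HIF1A mRNA measured by TaqMan qRT-PCR, normalized to ACTB/GAPDH/POLR2A, fitted bidirectionally versus DMSO.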
# [2] = read-out: 3-Hydroxy-3-Methylglutaryl-CoA Synthase 2 (HMGCS2), HMGCS2 (gene 3158); assay: LTEA_HepaRG_HMGCS2: Life Technologies and Expression Analysis (LTEA) Assay for 3-Hydroxy-3-Methylglutaryl-CoA Synthase 2 (HMGCS2) using HepaRG (AID 2283504)
# Procedure, shortened: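 HepaRG, plated 48 h then switched to serum-free induction media; cmpd 8-pt, max 100 uM, 1/2-log, 0.5% DMSO, n=2, 48 h. HMGCS2 mRNA by Fluidigm TaqMan qRT-PCR, ACTB/GAPDH/POLR2A norm; bidirectional fit vs DMSO.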
# HGF (gene 3082) = assay: LTEA_HepaRG_HGF: Life Technologies and Expression Analysis (LTEA) Assay for Hepatocyte Growth Facto (HGF) using HepaRG (AID 2283505)
# Procedure, shortened: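 Read-out is HGF transcript level by qRT-PCR, normalized to three housekeeping genes, fitted bidirectionally against 0.5% DMSO vehicle. Human HepaRG cells received test chemicals for 48 h at up to 100 uM.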
# [3] = read-out: Insulin Like Growth Factor 1 (IGF1), IGF1 (gene 3479); assay: LTEA_HepaRG_IGF1: Life Technologies and Expression Analysis (LTEA) Assay for Insulin Like Growth Factor 1 (IGF1) using HepaRG (AID 2283506)
# Procedure, shortened: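 Differentiated HepaRG cells in serum-free induction medium, exposed 48 h in duplicate to 8 half-log concentrations up to 100 uM in 0.5% DMSO. IGF1 mRNA by Fluidigm qRT-PCR, normalised to ACTB, GAPDH and POLR2A.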
# [4] = read-out: Intercellular Adhesion Molecule 1 (ICAM1), ICAM1 (gene 3383); assay: LTEA_HepaRG_ICAM1: Life Technologies and Expression Analysis (LTEA) Assay for Intercellular Adhesion Molecule 1 (ICAM1) using HepaRG (AID 2283507)
# Procedure, shortened: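 Readout is qRT-PCR mRNA level, normalized to three housekeeping genes and fitted bidirectionally against 0.5% DMSO vehicle. Human HepaRG cultures received compound for 48 h, top concentration 100 uM with half-log dilutions.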
# [5] = read-out: Insulin-like growth factor-binding protein 1 (IGFBP1), IGFBP1 (gene 3484); assay: LTEA_HepaRG_IGFBP1: Life Technologies and Expression Analysis (LTEA) Assay for Insulin-like growth factor-binding protein 1 (IGFBP1) using HepaRG (AID 2283508)
# Procedure, shortened: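 Thawed HepaRG cells are plated for 48 h, switched to serum-free induction medium, then dosed in duplicate for another 48 h (100 uM top, half-log steps). Lysates in RLT go to qRT-PCR, and gain or loss of signal is fitted relative to vehicle.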
# [6] = read-out: Interleukin 6 (IL6), IL6 (gene 3569); assay: LTEA_HepaRG_IL6: Life Technologies and Expression Analysis (LTEA) Assay for Interleukin 6 (IL6) using HepaRG (AID 2283509)
# Procedure, shortened: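 HepaRG cells exposed in duplicate for 48 h to eight half-log concentrations, top 100 uM, in 0.5% DMSO serum-free induction medium. mRNA measured by qRT-PCR, normalized to ACTB, GAPDH and POLR2A. Bidirectional fit versus DMSO.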
# [7] = read-out: Interleukin 6 Receptor (IL6R), IL6R (gene 3570); assay: LTEA_HepaRG_IL6R: Life Technologies and Expression Analysis (LTEA) Assay for Interleukin 6 Receptor (IL6R) using HepaRG (AID 2283510);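 for AC50: differentiated human HepaRG liver cells in serum-free induction medium; TaqMan qRT-PCR signal normalized to ACTB GAPDH and POLR2A housekeeping genes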
# Procedure, shortened: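 Differentiated HepaRG cells, plated 48 h, then exposed in duplicate for 48 h in serum-free induction medium to 8 half-log concentrations (top 100 uM, 0.5% DMSO). IL6R mRNA measured by TaqMan qRT-PCR, normalized to ACTB/GAPDH/POLR2A; bidirectional fit vs DMSO.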
# [8] = read-out: Potassium channel subfamily K member 1 (KCNK1), KCNK1 (gene 3775); assay: LTEA_HepaRG_KCNK1: Life Technologies and Expression Analysis (LTEA) Assay for Potassium channel subfamily K member 1 (KCNK1) using HepaRG (AID 2283511)
# Procedure, shortened: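 Differentiated HepaRG cells, 48 h exposure in serum-free induction medium with 0.5% DMSO; 8 concentrations, half-log from 100 uM, duplicate. KCNK1 mRNA by qRT-PCR, normalized to ACTB, GAPDH, POLR2A; bidirectional fit vs DMSO.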
# [9] = read-out: Keratin 19 (KRT19), KRT19 (gene 3880); assay: LTEA_HepaRG_KRT19: Life Technologies and Expression Analysis (LTEA) Assay for Keratin 19 (KRT19) using HepaRG (AID 2283512)
# Procedure, shortened: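 KRT19 transcript levels, measured by Fluidigm qRT-PCR against three housekeeping genes, are fitted for gain or loss of signal relative to DMSO. Human HepaRG cells receive test chemicals (top 100 uM, half-log steps, 0.5% DMSO) for 48 hours.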
# Chain of Hypoxia-inducible factor 1-alpha (Homo sapiens) (Q16665 whole entry, looked up): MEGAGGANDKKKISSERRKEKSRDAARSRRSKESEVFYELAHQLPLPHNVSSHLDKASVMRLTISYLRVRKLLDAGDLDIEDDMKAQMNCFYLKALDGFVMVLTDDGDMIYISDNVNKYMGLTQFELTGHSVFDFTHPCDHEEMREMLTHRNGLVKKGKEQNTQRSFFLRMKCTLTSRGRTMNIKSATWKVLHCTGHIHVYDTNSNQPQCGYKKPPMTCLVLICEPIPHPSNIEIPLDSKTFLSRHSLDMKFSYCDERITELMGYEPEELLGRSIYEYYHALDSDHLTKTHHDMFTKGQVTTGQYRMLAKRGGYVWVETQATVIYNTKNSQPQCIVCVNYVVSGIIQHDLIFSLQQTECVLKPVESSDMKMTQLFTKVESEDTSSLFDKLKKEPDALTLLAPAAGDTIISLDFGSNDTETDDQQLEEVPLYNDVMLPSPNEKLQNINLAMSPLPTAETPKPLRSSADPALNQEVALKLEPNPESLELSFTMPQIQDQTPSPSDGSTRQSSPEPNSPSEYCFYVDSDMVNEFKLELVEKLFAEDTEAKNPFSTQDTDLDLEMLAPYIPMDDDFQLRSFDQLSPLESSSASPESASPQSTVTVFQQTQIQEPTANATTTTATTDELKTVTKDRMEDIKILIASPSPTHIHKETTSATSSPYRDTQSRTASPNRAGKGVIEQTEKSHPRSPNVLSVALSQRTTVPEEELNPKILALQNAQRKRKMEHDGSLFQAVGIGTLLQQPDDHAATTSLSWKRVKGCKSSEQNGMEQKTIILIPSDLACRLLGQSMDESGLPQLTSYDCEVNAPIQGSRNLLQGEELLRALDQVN
compound,measurement,setting,value
CN(C)c1ccc(N=NS(=O)(=O)O)cc1,outcome,[1],inactive
same,outcome,[2],inactive
same,outcome,HGF (gene 3082),inactive
same,AC50,[3],26.2 µM (active)
same,outcome,[4],inactive
same,AC50,[5],75.3 µM (active)
same,outcome,[6],inactive
same,AC50,[7],22.3 µM (active)
same,outcome,[8],inactive
same,AC50,[9],18.9 µM (active)
C[C@](N)(Cc1ccc(O)c(O)c1)C(=O)O,outcome,[1],inactive
same,outcome,[2],inactive
same,outcome,HGF (gene 3082),inactive
same,outcome,[4],inactive
same,outcome,[5],inactive
same,outcome,[6],inactive
same,outcome,[7],inactive
same,outcome,[8],inactive
same,outcome,[9],inactive
O=C(O)c1cccc(N(Cc2cccnc2)c2ccc(OC(F)F)c(OC(F)F)c2)c1,outcome,[1],inactive
same,outcome,[2],inactive
same,outcome,HGF (gene 3082),inactive
same,outcome,[3],inactive
same,outcome,[4],inactive
same,outcome,[5],inactive
same,outcome,[6],inactive
same,outcome,[7],inactive
same,outcome,[8],inactive
same,AC50,[9],24.6 µM (active)
CC(C)c1cccc(C(C)C)c1N1C(=O)c2ccc(O)cc2C1=O,outcome,[1],inactive
same,AC50,[2],80.7 µM (active)
same,AC50,HGF (gene 3082),93 µM (active)
same,outcome,[3],inactive
same,outcome,[4],inactive
same,outcome,[5],inactive
same,outcome,[6],inactive
same,outcome,[7],inactive
same,outcome,[8],inactive
same,AC50,[9],88.7 µM (active)
CC(C)CCCCCCCOC(=O)CCCCC(=O)OCCCCCCCC(C)C,outcome,[1],inactive
same,outcome,[2],inactive
same,outcome,HGF (gene 3082),inactive
same,outcome,[3],inactive
same,outcome,[4],inactive
same,outcome,[5],inactive
same,outcome,[6],inactive
same,outcome,[7],inactive
same,outcome,[8],inactive
same,outcome,[9],inactive
COC(=O)c1ccccc1O,outcome,[1],inactive
same,outcome,[2],inactive
same,outcome,HGF (gene 3082),inactive
same,outcome,[4],inactive
same,outcome,[5],inactive
same,outcome,[6],inactive
same,outcome,[7],inactive
same,outcome,[8],inactive
same,outcome,[9],inactive
O=c1[nH]c2ccc(S(=O)CCN3CCC(Cc4ccc(F)cc4)CC3)cc2o1 (stereo unspecified),outcome,[1],inactive
same,AC50,[2],74.7 µM (active)
same,outcome,HGF (gene 3082),inactive
same,outcome,[3],inactive
same,outcome,[4],inactive
same,AC50,[5],89.7 µM (active)
same,AC50,[6],63 µM (active)
same,outcome,[7],inactive
same,outcome,[8],inactive
same,AC50,[9],67.3 µM (active)
COc1cccc(-c2ccc(/C=C\CN3CCCCCC3)cc2Cl)c1,AC50,[1],83 µM (active)
same,AC50,[2],83.9 µM (active)
same,outcome,HGF (gene 3082),inactive
same,AC50,[3],66.7 µM (active)
same,AC50,[4],75.7 µM (active)
same,AC50,[5],74.5 µM (active)
same,AC50,[6],74.8 µM (active)
same,outcome,[7],inactive
same,AC50,[8],79.3 µM (active)
same,AC50,[9],45.2 µM (active)
Cn1c(=O)c2c(ncn2C)n(C)c1=O,outcome,[1],inactive
same,outcome,[2],inactive
same,outcome,HGF (gene 3082),inactive
same,outcome,[3],inactive
same,outcome,[4],inactive
same,outcome,[5],inactive
same,outcome,[6],inactive
same,outcome,[7],inactive
same,outcome,[8],inactive
same,outcome,[9],inactive
Cn1c(=O)cc(Oc2ccc(F)cc2F)c2cnc(NCC(C)(C)O)nc21,outcome,[1],inactive
same,outcome,[2],inactive
same,outcome,HGF (gene 3082),inactive
same,AC50,[3],12.6 µM (active)
same,outcome,[4],inactive
same,outcome,[5],inactive
same,outcome,[6],inactive
same,outcome,[7],inactive
same,outcome,[8],inactive
same,AC50,[9],18.3 µM (active)
C1=CCCC=CCCC=CCC1,outcome,[1],inactive
same,outcome,[2],inactive
same,outcome,HGF (gene 3082),inactive
same,outcome,[3],inactive
same,outcome,[4],inactive
same,outcome,[5],inactive
same,outcome,[6],inactive
same,outcome,[7],inactive
same,outcome,[8],inactive
same,outcome,[9],inactive
CCn1nc(Cc2ccccc2)cc1C1CCN(C[C@H]2C[C@H](N(C)[C@@H](C(=O)O)C(C)C)C[C@@H]2c2cccc(F)c2)CC1,outcome,[1],inactive
same,AC50,[2],50 µM (active)
same,outcome,HGF (gene 3082),inactive
same,AC50,[4],50 µM (active)
same,AC50,[5],73.6 µM (active)
same,outcome,[6],inactive
same,outcome,[7],inactive
same,outcome,[8],inactive
same,AC50,[9],34.9 µM (active)
O=c1n(CC2CO2)c(=O)n(CC2CO2)c(=O)n1CC1CO1 (stereo unspecified),outcome,[1],inactive
same,outcome,[2],inactive
same,outcome,HGF (gene 3082),inactive
same,outcome,[3],inactive
same,outcome,[4],inactive
same,outcome,[5],inactive
same,AC50,[6],50 µM (active)
same,outcome,[7],inactive
same,outcome,[8],inactive
same,outcome,[9],inactive
C=CC(=C)CCC=C(C)C,outcome,[1],inactive
same,outcome,[2],inactive
same,outcome,HGF (gene 3082),inactive
same,outcome,[3],inactive
same,outcome,[4],inactive
same,outcome,[5],inactive
same,outcome,[6],inactive
same,outcome,[7],inactive
same,outcome,[8],inactive
same,outcome,[9],inactive
CC(C)=CCCC(C)CCO (stereo unspecified),outcome,[1],inactive
same,outcome,[2],inactive
same,outcome,HGF (gene 3082),inactive
same,outcome,[3],inactive
same,outcome,[4],inactive
same,outcome,[5],inactive
same,outcome,[6],inactive
same,outcome,[7],inactive
same,outcome,[8],inactive
same,outcome,[9],inactive
O=C(O)c1cccc(Oc2ccccc2)c1,outcome,[1],inactive
same,outcome,[2],inactive
same,outcome,HGF (gene 3082),inactive
same,outcome,[3],inactive
same,outcome,[4],inactive
same,outcome,[5],inactive
same,outcome,[6],inactive
same,outcome,[7],inactive
same,outcome,[8],inactive
same,outcome,[9],inactive
CC(C)(O)c1coc(S(=O)(=O)NC(=O)Nc2c3c(cc4c2CCC4)CCC3)c1,outcome,[1],inactive
same,outcome,[2],inactive
same,outcome,HGF (gene 3082),inactive
same,outcome,[4],inactive
same,outcome,[5],inactive
same,outcome,[6],inactive
same,outcome,[7],inactive
same,outcome,[8],inactive
same,outcome,[9],inactive
COCCOc1cc2cc(C(=O)NC3CCN(C(C)C)CC3)n(CC(=O)Nc3ccc(Cl)cn3)c2cn1,AC50,[1],72.9 µM (active)
same,AC50,[2],47.2 µM (active)
same,outcome,HGF (gene 3082),inactive
same,AC50,[3],13.8 µM (active)
same,outcome,[4],inactive
same,AC50,[5],45 µM (active)
same,outcome,[6],inactive
same,AC50,[7],10.6 µM (active)
same,outcome,[8],inactive
same,AC50,[9],7.89 µM (active)
CC[C@H]1CC[C@H](NCc2cc3c(cc2OC)[C@H]2C[C@H]2C(=O)N3C)[C@H](c2ccccc2)N1,outcome,[1],inactive
same,outcome,[2],inactive
same,outcome,HGF (gene 3082),inactive
same,outcome,[3],inactive
same,outcome,[4],inactive
same,outcome,[5],inactive
same,outcome,[6],inactive
same,outcome,[7],inactive
same,outcome,[8],inactive
same,outcome,[9],inactive
CC(C)=CCCC(C)=CC=O,outcome,[1],inactive
same,outcome,[2],inactive
same,outcome,HGF (gene 3082),inactive
same,outcome,[3],inactive
same,outcome,[4],inactive
same,outcome,[5],inactive
same,outcome,[6],inactive
same,outcome,[7],inactive
same,outcome,[8],inactive
same,outcome,[9],inactive
